# Results taken from PubChem BioAssay.
# The source made the active and inactive calls.
# What was measured:
# [1] = optical density shifts of acrAB sulA E. coli – strain DRC41, OD650, 48 h, E. coli filamentation inducer project, primary screen (AID 1152); details: higher = more signal, called active from +8 up or from −8 down;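 also: E. coli MC1000 strain DRC41 lacking acrAB efflux pump and sulA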
# [2] = probe aLefty1 binding on compound microarray – biochemical, small-molecule microarray, 635/667 nm fluorescence, primary screen (AID 1153); details: higher = more signal;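 also: score merges spot fluorescence with signal-to-noise ratio from the scanned slide images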
# [3] = plasmodial surface anion channel blockers, osmotic lysis – cell-based, P. falciparum Indochina, OD700, 1 h, primary screen (AID 1154); details: P. falciparum Indochina infected RBC osmotic lysis, higher = more signal, called active from +8 up or from −8 down
# [4] = plasmodial surface anion channel blockers, osmotic lysis – cell-based, P. falciparum Indochina, OD700, 2 h, primary screen (AID 1155);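 also: lysis reports solute entry through the parasite surface anion channel PSAC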; details: P. falciparum Indochina infected erythrocytes, higher = more signal, called active from +8 up or from −8 down
# [5] = changes in parasitized red cell lysis, either direction – P. falciparum Indochina, OD700, 3 h, PSAC antagonist project, primary screen (AID 1156); details: P. falciparum-infected erythrocytes, osmotic lysis, higher = more signal, called active from +8 up or from −8 down
# [6] = plasmodial surface anion channel blockers, osmotic lysis – cell-based, P. falciparum Indochina, OD700, 18 h, primary screen (AID 1157); details: P. falciparum Indochina infected erythrocytes, osmotic lysis OD700, 18 h; higher = more signal, called active from +8 up or from −8 down
# [7] = S6 kinase pathway phospho-S6 level changes – cell-based, A549, cytoblot, luminescence, serum-stimulated, primary screen (AID 1158); details: 5 h, higher = more signal;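 also: serum-stimulated A549 lung adenocarcinoma cells; signal is phosphorylated S6 detected by cytoblot immunostaining with HRP secondary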
# [8] = target: NADPH oxidase 2 (Homo sapiens) (UniProt P04839); assay: compounds shifting NOX2 Amplex Red fluorescence – cell-based, HEK293-NOX2, PMA-stimulated, NOX inhibitor project, primary screen (AID 1159); details: 45 min, higher = more signal, called active from +8 up or from −8 down; also: test concentration not given here
# [9] = target: NADPH oxidase 4 (Homo sapiens) (UniProt Q9NPH5); assay: compounds shifting NOX4 Amplex Red fluorescence – cell-based, HEK293-NOX4, tetracycline-induced, NOX inhibitor project, primary screen (AID 1160); details: HEK293-NOX4, Amplex Red H2O2 fluorescence, 45 min; higher = more signal, called active from +8 up or from −8 down
# [10] = target: NADPH oxidase 5 (Homo sapiens) (UniProt Q96PH1); assay: compounds shifting NOX5 Amplex Red fluorescence – cell-based, HEK293-NOX5, NOX inhibitor project, primary screen (AID 1161); details: HEK293-NOX5, ionomycin, 45 min, higher = more signal
# [11] = compound effects on lung adenocarcinoma cell viability – A549, calcein-AM fluorescence, 48 h, basal, profiling panel (AID 1162); details: higher = more signal; also: test concentration not given here
# [12] = compound effects on differentiated 3T3-L1 adipocyte viability – cell-based, 3T3-L1 adipocytes, calcein-AM fluorescence, 48 h, basal, profiling panel (AID 1163); details: 3T3-L1 adipocytes viability, higher = more signal; also: test concentration not given here
# [13] = compound effects on hepatocellular carcinoma cell viability – HepG2, calcein-AM fluorescence, 48 h, basal, profiling panel (AID 1164); details: higher = more signal; also: test concentration not given here
# [14] = compound effects on multiple myeloma cell viability – MM1S, calcein-AM fluorescence, 48 h, basal, profiling panel (AID 1165); details: higher = more signal;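 also: viability of MM1S multiple myeloma cells under basal unstimulated conditions; test concentration not given here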
# [15] = calcein-AM signal in unstimulated myeloma cells – cell-based, calcein-AM fluorescence, 48 h, PK04 Diversity Set, profiling panel (AID 1166); details: RPMI8226 myeloma viability, higher = more signal;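 also: cells grown under basal conditions without added stimulus; test concentration not given here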
# [16] = JC-1 mitochondrial signal, unstimulated HepG2 cells – cell-based, JC-1 fluorescence, 24 h, 100 nL compound, profiling panel (AID 1167); details: HepG2 mitochondrial potential, higher = more signal; also: test concentration not given here
# [17] = JC-1 mitochondrial signal, unstimulated adipocytes – cell-based, JC-1 fluorescence, 3T3-L1 adipocytes, 24 h, 100 nL compound, profiling panel (AID 1168); details: JC-1 mitochondrial fluorescence, higher = more signal, called active from +8 up or from −8 down; also: test concentration not given here
# [18] = JC-1 mitochondrial signal, unstimulated myeloma cells – cell-based, JC-1 fluorescence, RPMI8226, 24 h, 100 nL compound, profiling panel (AID 1169); details: JC-1 mitochondrial potential fluorescence, higher = more signal; also: test concentration not given here
# [19] = JC-1 mitochondrial signal, unstimulated MM1S myeloma – cell-based, JC-1 fluorescence, 24 h, 100 nL compound, profiling panel (AID 1170); details: MM1S mitochondrial potential, higher = more signal; also: test concentration not given here
# [20] = resazurin metabolic signal in A549 cells – cell-based, resazurin fluorescence, 24 h, PK04 Diversity Set, profiling panel (AID 1171); details: A549 viability, higher = more signal, called active from +8 up or from −8 down; also: test concentration not given here
# NADPH oxidase 4 (Homo sapiens), sequence (Q9NPH5 whole entry, looked up): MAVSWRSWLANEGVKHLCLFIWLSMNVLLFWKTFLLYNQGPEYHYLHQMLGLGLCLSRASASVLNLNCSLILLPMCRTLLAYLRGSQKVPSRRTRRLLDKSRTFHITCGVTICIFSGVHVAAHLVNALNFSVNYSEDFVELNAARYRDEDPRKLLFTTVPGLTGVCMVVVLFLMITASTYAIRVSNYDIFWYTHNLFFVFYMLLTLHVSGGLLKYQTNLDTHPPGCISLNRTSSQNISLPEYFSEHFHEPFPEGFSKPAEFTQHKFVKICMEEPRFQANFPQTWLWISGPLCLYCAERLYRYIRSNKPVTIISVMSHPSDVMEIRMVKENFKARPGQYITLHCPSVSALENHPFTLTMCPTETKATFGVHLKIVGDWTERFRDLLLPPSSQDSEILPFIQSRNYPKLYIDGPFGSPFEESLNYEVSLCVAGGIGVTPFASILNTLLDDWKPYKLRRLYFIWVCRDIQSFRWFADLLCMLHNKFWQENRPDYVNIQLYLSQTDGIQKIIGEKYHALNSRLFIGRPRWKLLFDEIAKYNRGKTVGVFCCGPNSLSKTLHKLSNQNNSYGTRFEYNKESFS
# NADPH oxidase 2 (Homo sapiens), sequence (P04839 whole entry, looked up): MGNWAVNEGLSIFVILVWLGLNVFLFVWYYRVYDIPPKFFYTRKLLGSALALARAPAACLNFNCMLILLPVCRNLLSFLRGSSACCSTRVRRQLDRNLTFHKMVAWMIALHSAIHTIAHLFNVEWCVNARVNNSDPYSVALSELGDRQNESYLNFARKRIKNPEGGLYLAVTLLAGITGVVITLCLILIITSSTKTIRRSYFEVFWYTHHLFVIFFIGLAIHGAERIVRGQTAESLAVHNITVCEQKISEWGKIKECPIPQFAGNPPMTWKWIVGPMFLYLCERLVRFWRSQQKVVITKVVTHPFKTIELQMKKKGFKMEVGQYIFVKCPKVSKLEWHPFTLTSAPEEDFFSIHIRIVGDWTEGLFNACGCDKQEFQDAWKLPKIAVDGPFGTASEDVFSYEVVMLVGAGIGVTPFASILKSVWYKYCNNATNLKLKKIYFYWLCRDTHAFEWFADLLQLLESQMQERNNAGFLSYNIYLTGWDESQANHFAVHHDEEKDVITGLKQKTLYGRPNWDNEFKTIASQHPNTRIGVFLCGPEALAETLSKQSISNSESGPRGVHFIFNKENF
# NADPH oxidase 5 (Homo sapiens), sequence (Q96PH1 whole entry, looked up): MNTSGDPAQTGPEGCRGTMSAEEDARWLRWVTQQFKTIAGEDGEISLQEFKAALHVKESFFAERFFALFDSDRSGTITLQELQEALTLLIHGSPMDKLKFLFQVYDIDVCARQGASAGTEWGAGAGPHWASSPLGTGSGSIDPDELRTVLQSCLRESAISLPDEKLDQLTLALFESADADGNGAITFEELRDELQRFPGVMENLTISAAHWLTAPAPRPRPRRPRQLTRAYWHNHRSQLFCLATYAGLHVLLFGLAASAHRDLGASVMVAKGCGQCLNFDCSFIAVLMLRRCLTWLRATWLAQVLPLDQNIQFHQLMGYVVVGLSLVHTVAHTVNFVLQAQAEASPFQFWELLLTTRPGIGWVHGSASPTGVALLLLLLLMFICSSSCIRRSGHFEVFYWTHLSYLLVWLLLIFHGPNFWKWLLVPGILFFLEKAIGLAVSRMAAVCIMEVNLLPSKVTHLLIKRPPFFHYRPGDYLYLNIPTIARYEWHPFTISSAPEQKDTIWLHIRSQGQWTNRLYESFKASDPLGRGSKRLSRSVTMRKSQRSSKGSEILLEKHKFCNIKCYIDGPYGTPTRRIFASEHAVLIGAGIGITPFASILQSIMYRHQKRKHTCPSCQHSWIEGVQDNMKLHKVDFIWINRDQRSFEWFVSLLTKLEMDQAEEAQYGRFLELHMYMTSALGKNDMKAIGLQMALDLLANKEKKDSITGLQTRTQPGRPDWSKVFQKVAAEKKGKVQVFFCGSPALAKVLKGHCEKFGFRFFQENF
Structure (SMILES),z-score [1],composite z-score [2],z-score [3],z-score [4],z-score [5],z-score [6],z-score [7],z-score [8],z-score [9],z-score [10],z-score [11],z-score [12],z-score [13],z-score [14],z-score [15],z-score [16],z-score [17],z-score [18],z-score [19],z-score [20]
CC(C)C(CO)N1C(=O)[C@@H]2[C@H]3C(=O)OCC=C[C@H]3OC23C=CCN(C(C)(C)C)C(=O)[C@@H]13 (stereo not given in full),-0.875 (inactive),-0.155,0.897 (inactive),0.226 (inactive),0.697 (inactive),0.0863 (inactive),-0.154,0.997 (inactive),0.16 (inactive),1.92,-0.234,-0.783,-0.543,0.583,-0.251,-1.16,-0.0819 (inactive),0.185,0.264,-0.166 (inactive)
CCOC(=O)C1=C[C@@H](C(C)(C)C)N(S(=O)(=O)c2ccc(C)cc2)[C@H]1c1ccccc1,-0.492 (inactive),0.407,-0.132 (inactive),0.457 (inactive),-0.803 (inactive),-0.0282 (inactive),-0.667,-0.707 (inactive),-0.655 (inactive),-0.083,-1.42,-0.396,-2.27,-2.95,-3.35,3.49,-0.243 (inactive),-0.966,-0.75,1.62 (inactive)
O=C1C2C=CC(C(O)c3cccc(O)c3)N(Nc3ccccc3)C2C(=O)N1c1ccccc1 (stereo not given),-1.09 (inactive),0.315,6.48 (inactive),0.214 (inactive),0.185 (inactive),0.115 (inactive),0.109,-3.44 (inactive),-6.62 (inactive),-6.85,-0.671,-0.096,-1.22,-0.109,-0.444,-2.04,0.166 (inactive),-0.0193,-1.37,-0.224 (inactive)
COc1ccc([Si](C)(C)[C@H]2[C@H](CC(=O)N3Cc4ccccc4C[C@H]3CO)O[C@@]3(C(=O)N(Cc4ccc(N5C(=O)c6cccc7cccc5c67)cc4)c4ccccc43)[C@@H]2C)cc1,0.315 (inactive),0.0771,4.25 (inactive),1.36 (inactive),1.67 (inactive),1.09 (inactive),0.412,-0.327 (inactive),0.252 (inactive),-1.66,-0.0678,0.314,0.898,-0.769,-0.874,2.5,-0.178 (inactive),-1.22,-0.862,0.0918 (inactive)
COCCOC(=O)N1C(=O)[C@@]2(c3cc(C#CC4=CCCCC4)ccc31)[C@H](c1ccc(O)cc1)N1[C@H](c3ccccc3)[C@H](c3ccccc3)OC(=O)[C@H]1[C@@H]2C(=O)NC[C@H](O)c1ccccc1,0.289 (inactive),0.0406,1.8 (inactive),0.44 (inactive),-0.164 (inactive),0.368 (inactive),-0.147,1.5 (inactive),0.547 (inactive),1.55,-0.309,-0.539,0.778,-1.3,-3.84,-1.83,2.04 (inactive),-1.08,-1.06,-2.06 (inactive)
CC1CC/C=C\[C@H]2OC34C=CCN(CCN5CCOCC5)C(=O)[C@H]3N(C(C)CO)C(=O)[C@@H]4C2C(=O)O1 (stereo not given in full),-0.197 (inactive),-0.147,0.77 (inactive),-0.306 (inactive),0.753 (inactive),0.233 (inactive),0.0656,0.801 (inactive),-0.323 (inactive),1.58,0.956,-0.491,1.2,1.29,-0.143,0.602,0.225 (inactive),0.0954,-0.722,-0.387 (inactive)
COc1ccc(C#Cc2ccc3c(c2)[C@]2(C(=O)N3)[C@H](c3ccc(OCCO)cc3)N3[C@H](c4ccccc4)[C@H](c4ccccc4)OC(=O)[C@H]3[C@@H]2C(=O)N2CCc3cc(OC)c(OC)cc3C2)cc1,-0.433 (inactive),-0.261,3.24 (inactive),2.77 (inactive),1.15 (inactive),1.1 (inactive),-0.298,0.661 (inactive),0.621 (inactive),0.27,0.0926,0.485,0.477,-1.25,0.343,0.37,3.73 (inactive),-1.23,-1.49,-0.0906 (inactive)
COCC1C2CC[C@H]3C(OCc4ccc(OC)cc4)OC[C@]4(C)[C@H]3C2=C(CN4C(=O)OC(C)(C)C)[C@H](C)C1COC (stereo not given in full),-1.23 (inactive),-0.302,3.68 (inactive),-0.556 (inactive),0.308 (inactive),-2.05 (inactive),2.25,-1.53 (inactive),-1.89 (inactive),-2.99,-0.226,0.335,0.919,-2.64,-4.48,5.54,-0.664 (inactive),-0.205,-1.22,-0.0834 (inactive)
C=C(/C(=C/C[C@@H](OC(C)=O)c1ccc(OCCO)cc1)c1cc(C(=O)OC)ccc1OC)C(C)C,-0.2 (inactive),0.0794,8.16 (active),1.11 (inactive),1.24 (inactive),0.774 (inactive),-0.219,-0.323 (inactive),-0.645 (inactive),-1.87,0.679,-0.345,0.747,-1.83,-0.385,0.149,-0.852 (inactive),-0.799,-0.8,0.627 (inactive)
